Hits are enriched below; roughly 28% of the tested compounds scored in any of these assays.
CYP2C9 inhib = inhibitors of human CYP2C9; 96,000 compounds, 20% hits; P11712; CYP2C9 Supersomes, luciferin-H conversion, luminescence; inhibition, % at 5 µM;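 active = blocking of liver enzyme CYP2C9 beyond about 50% at 5 µM, limit read from the data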
CYP2C9 activ = activators of human CYP2C9; recombinant CYP2C9, luciferin-H conversion, luminescence; stronger effect = higher value; factor 1 = untreated enzyme, 0 = blocked; 96,000 compounds, 1.4% hits; P11712; activation factor at 5 µM; AID 1024;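 active = activation factor of 2 or more for CYP2C9 at a 5 µM dose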;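 also: 0 = sulfaphenazole-blocked wells and 1 = vehicle-only wells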
CYP2C19 inh = blocks human cytochrome P450 2C19. P33261. CYP2C19 Supersomes, luciferin-H EGE luminescence, 30 min. inhibition, % at 5 µM. 96,000 compounds, 21% hits;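 active = CYP2C19 inhibition above a set limit at 5 µM in the primary screen, cut at about 50% in these data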;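 also: plate controls were negative control wells for no effect and 2.5 mM tranylcypromine positive control for full effect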
Mac1 fbg inh = CD11b/CD18-fibrinogen binding inhibition. P05107+P11215. 93,000 compounds, 0.54% hits. inhibition, % at 10 µM. K562 CD11b/CD18 adhesion to fibrinogen, ATPlite luminescence; Mn2+ added to activate the integrin;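 active = primary inhibition of 50% or more at 10 µM, then 40% or more on retest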
Mac1 fbg enh = CD11b/CD18-fibrinogen binding enhancement; K562 CD11b/CD18 adhesion to fibrinogen, ATPlite luminescence; activation, % at 10 µM; 93,000 compounds, 0.07% hits;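 active = 10 µM primary screen giving 50% or more activity, confirmed by 40% or more on retest at that dose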
CYP2C19 activ = cytochrome P450 2C19 (human) activation. P33261. recombinant CYP2C19, luciferin-H EGE luminescence; stronger effect = higher value; 0 = fully inhibited enzyme, 1 = untreated enzyme. activation factor at 5 µM. 96,000 tested, under 10 active;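 active = activation factor of at least 2 at 5 µM in the primary screen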;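 also: 0 = wells with 2.5 mM tranylcypromine and 1 = vehicle-only wells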
Active calls of the source: *; . = no result shown.

SMILES	CYP2C9 inhib	CYP2C9 activ	CYP2C19 inh	Mac1 fbg inh	Mac1 fbg enh	CYP2C19 activ
CCOc1cc(NC(=O)c2ccco2)c(OCC)cc1NC(=O)CCC(=O)NCc1cccnc1	36	0.6	-9	7	4	1.1
CCn1c(SCc2ccc(C)cc2)nnc1-c1cnccn1	5	1	49	7	0	0.5
Cc1cc(-c2ccco2)n(CC(=O)NCc2ccccc2)n1	6	0.9	75*	-7	0	0.3
COc1ccc(S(=O)(=O)N(CC(=O)Nc2ccc3c(c2)OCO3)c2ccccc2OC)cc1	72*	0.3	6	4	3	0.9
N=c1oc2ccccc2cc1-c1nc(-c2ccc(Cl)cc2)cs1	.	.	.	-5	12	.
O=C(COc1ccccc1)Nc1ccc(S(=O)(=O)N2CCCCCC2)cc1	15	0.8	15	5	0	0.9
CCOC(=O)C(Cc1ccccc1)C(=O)Nc1nccs1 (centres undefined)	36	0.6	25	11	-1	0.8
CCOC(=O)C1=C(CSc2nc(-c3ccncc3)ccc2C#N)OC(N)=C(C#N)C1c1ccc(OC)cc1 (centres undefined)	94*	0.1	91*	-5	50	0.1
CCOc1ccccc1C(=O)OCC(=O)Nc1ccc(OC(F)F)cc1	-1	1	55*	12	0	0.4
CCc1nn(CC(=O)O)c(=O)c2ccccc12	4	1	-7	-8	-2	1.1
Cn1c(=O)c2c(ncn2CC(=O)N(Cc2ccccc2)c2ccccn2)n(C)c1=O	17	0.8	14	-11	-1	0.9
O=C(c1cc(-c2ccco2)nn1-c1cccc(Cl)c1)N1CCCCC1	87*	0.1	64*	-9	0	0.4
O=CNNC(=O)c1cccc([N+](=O)[O-])c1	.	.	.	-5	6	.
CC(=O)Oc1ccc2c(C)cc(=O)[nH]c2c1	2	1	-7	2	-1	1.1
CCc1nnc(NC(=O)CSc2nc3c(c(=O)n2C)SC(C)C3)s1 (centres undefined)	26	0.7	15	4	1	0.8
O=C(Nc1nc(-c2ccccc2)cs1)c1ccc(Br)o1	37	0.6	24	.	.	0.8
CN1CCN(CC(=O)Nc2ccccc2[N+](=O)[O-])CC1	.	.	.	-1	-4	.
CC(C)(C)NC(=O)c1ccc(Sc2ccccc2)c([N+](=O)[O-])c1	92*	0.1	70*	3	2	0.3
COCCn1c(SCC(=O)Nc2cccc(S(N)(=O)=O)c2)nc2ccccc21	18	0.8	31	3	2	0.7
Cc1nc2ncnn2c(C)c1CCC(=O)O	11	0.9	-3	-6	4	1
Cc1ccc(NC(=O)Cn2c(/C=C/c3ccccc3)nc3ccccc32)cc1C	100*	0	85*	-27	5	0.2
CCn1c(COc2ccc(Cl)cc2)nnc1SCc1nc2ccccc2[nH]1	41	0.6	30	-6	-2	0.7
CCOC(=O)C1CCCN(S(=O)(=O)c2ccc(OC)cc2)C1 (centres undefined)	-142	2.4*	96*	-3	-1	0
COc1ccc(Br)cc1C(=O)Nc1ccc(O)cc1	-205	3.1*	46	-17	1	0.5
CC(=O)NC(Cc1c[nH]c2ccccc12)C(=O)N1CCc2ccccc2C1 (centres undefined)	47	0.5	75*	-9	-1	0.2
SMILES	CYP2C9 inhib	CYP2C9 activ	CYP2C19 inh	Mac1 fbg inh	Mac1 fbg enh	CYP2C19 activ
CCN(CCCNC(=O)C1CCN(S(=O)(=O)c2cccc3nonc23)CC1)Cc1ccccc1	-6	1.1	-6	-38	7	1.1
Nc1nc(SCc2nc3scc(-c4cccs4)c3c(=O)[nH]2)n[nH]1	44	0.6	19	5	2	0.8
Cc1ccc(C)c(N(C(=O)Cn2nnc3ccccc32)C(C(=O)NC(C)(C)C)c2ccsc2)c1 (centres undefined)	-3	1	24	.	.	0.8
COc1cccc(NS(=O)(=O)c2ccc(NC(C)=O)cc2)c1	22	0.8	60*	-22	0	0.4
CC1Cc2ccccc2N1C(=O)CSc1nnc(Cn2nnc3ccccc32)n1C (centres undefined)	-4	1	13	30	0	0.9
O=C(Nc1ccc2c(c1)oc1ccccc12)c1ccncc1	97*	0	82*	-2	5	0.2
O=C(c1cccs1)N(C(=O)c1cccs1)c1ccc(Br)cn1	99*	0	100*	7	0	0
COc1ccc(CSc2nnnn2C)cc1F	-3	1	72*	30	-4	0.3
CC(=O)c1ccc(O)c(CO)c1	-7	1.1	-18	-9	-1	1.2
C#CCn1cnc2c(cnn2-c2ccc(C)c(C)c2)c1=O	27	0.7	64*	.	.	0.4
CCOC(=O)Nc1sc2nc(C)cc(C)c2c1-n1cccc1	66*	0.3	45	-7	-1	0.5
COc1ccc(CCN2C(=O)C3C4CC(C5C(C(=O)N/N=C\c6ccc(Cl)cc6)=NOC45)C3C2=O)cc1OC (centres undefined)	49	0.5	20	-12	-2	0.8
CC(C)(C)NC(=O)C(c1ccncc1)N(Cc1cccs1)C(=O)Cn1nnc(-c2cccs2)n1 (centres undefined)	92*	0.1	92*	-4	17	0.1
C=CCSC1=C(C#N)C(c2ccc(C(C)C)cc2)CC(=O)N1 (centres undefined)	82*	0.2	74*	3	1	0.3
CC(=O)NC(NC(=S)Nc1ccc(N=Nc2ccccc2)cc1)C(Cl)(Cl)Cl (centres undefined)	27	0.7	27	.	.	0.7
Cc1ccc(S(=O)(=O)N2CCN(S(=O)(=O)c3ccc(C)cc3)C2c2ccccc2)cc1	-42	1.4	79*	16	1	0.2
O=C1CCC(=O)N1c1ccc(CSc2nc3ccccc3[nH]2)cc1	62*	0.4	64*	-2	-2	0.4
COc1ccc(NC(=O)COC(=O)c2c3c(nc4ccccc24)CCCC3)cc1Cl	25	0.7	30	21	-6	0.7
CN1CCN(CCC(=O)Nc2ccc(F)c(F)c2)CC1	-10	1.1	7	-3	0	0.9
COC(=O)C1CSC(C(=O)OC)N1C(=O)Nc1ccc(Cl)cc1 (centres undefined)	12	0.9	69*	.	.	0.3
O=S(=O)(NCc1csc(-c2cccnc2)n1)c1ccc2c(c1)OCCO2	22	0.8	57*	-4	1	0.4

From PubChem BioAssay
